FUS suppressor = FUS proteinopathy suppression in yeast. Potency, µM (doses to about 76.6 µM), actives largely listed as activators. S. cerevisiae FUS-expressing, growth rescue, OD600, 24 h. 0.24% of 390,000 active;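 further: plate controls were DMSO vehicle for no effect and reference control for full effect; nearly all actives have a fitted effect of over 55% in size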
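FUS-expressing yeast, raffinose-pregrown, induced in 2% galactose minimal medium at OD 0.005; compounds in a dilution series, 24hr at 30C. Growth restoration read as absorbance at 600 nm. CP55940 positive control, DMSO negative.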
TDP-43 yeast inh = TDP-43 toxicity inhibition in yeast; Potency, µM (titrated, usually from 46.1 µM), without a hit: at the highest dose growth rescue (activation), usual class: activators; TDP-43 expressing yeast growth rescue, BacTiter-Glo, 24 h; 1.8% of 410,000 active; further: % of control where 0% means no effect; nearly all actives have a fitted effect of over 50% in size
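Yeast cells expressing TDP-43 under galactose induction are exposed to compounds for 24 hr at 30 deg C. BacTiter-Glo luminescence measures growth, so protective compounds score as activators.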
aSyn rescue = inhibitors of alpha-synuclein toxicity in yeast; 0.14% of 370,000 active; Potency, µM (doses to about 46.1 µM), without a hit: at the highest dose growth rescue (activation), hits mostly activators; Yeast expressing alpha-synuclein, growth rescue, BacTiter-Glo, 24 h; AID 652106; further: % of control where 0% means no effect; nearly all actives have a fitted effect of over 65% in size
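Readout is rescue of growth in alpha-synuclein-expressing yeast, so inhibitors of toxicity appear as activators. Growth after 24 hr at 30 deg C in galactose medium is quantified by luminescence.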
Abeta rescue = A-beta toxicity reversal in yeast | yeast expressing A-beta42, growth rescue, OD600, 48 h; response scale: 0% DMSO, 100% iron-clioquinol control | Potency, µM (top dose mostly 46.1 µM), most hits filed as activators | 0.063% of 410,000 active; further: nearly all actives have a fitted effect of over 55% in size
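Yeast growth medium received pinned compounds, then yeast cells expressing toxic A-beta were added; plates incubated at 30 C for 48 hr. Growth read as absorbance at 600 nm, normalized to DMSO and equimolar FeCl3 plus clioquinol controls.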
Active calls of the source: *; i = inactive; ? = inconclusive; / = no result shown. A selection: hits, their analogues and other compounds. The true share with any hit is near 2.1%. The call rests on the fitted dose curve; in most records, active means well fitted curve in the direction sought with a large enough effect; inconclusive means small, poorly fitted or top-dose-only effect, or another doubt; inactive means no such curve, though single readings can be large; an effect the other way counts as inactive or inconclusive. Potency means the concentration at half of the fitted maximal effect.

SMILES | FUS suppressor | TDP-43 yeast inh | aSyn rescue | Abeta rescue
COc1ccc(CCNC(=O)Cn2cc(C(=O)c3ccccc3)c(=O)c3ccc(C)nc32)cc1OC | i | -5% | / | i
CC(C)OC(=O)c1c(NC(=O)c2cc3nc(-c4ccccc4)cc(C(F)(F)F)n3n2)sc2c1CCCC2 | i | -9% | / | i
CC(=O)c1cccc(NC(=S)N2CCc3ccccc32)c1 | i | ? | 6% | i
CC(=O)NNC(=S)NC(=O)C(c1ccccc1)c1ccccc1 | i | 25µM* | 29% | ?
COc1ccc(CN(Cc2ccccc2)C(=O)c2ccncc2)cc1COc1ccc(NC(C)=O)cc1 | / | / | 7% | /
Cc1ccccc1NC(=S)NCCSc1ccc(Cl)cc1 | i | 18µM* | 1% | i
O=C(Cn1c(=O)cnc2ccccc21)Nc1ccccc1N1CCOCC1 | i | -5% | -7% | i

High-throughput results from PubChem.
